From the supplement of paper PMC3334620
Whole data set: some 33,000 sequences, median “E-score (-0.5 to 0.5)” near -0.01, cut for the highest 2% near 0.26. This is one part of a sample in which the highest values are shown more often than they occur.

What follows are sequences tested against Ste12 (UniProt P13574) (assay: PBM E-score (8-mer binding enrichment) (E-score (-0.5 to 0.5)); higher = stronger / more preferred TF binding). Conditions: protein concentration: 200 nM; construct: GST-DNA-binding domain.
Protocol: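 Universal 'all 10-mer' protein binding microarrays (Agilent AMADID 015681) probed with GST-tagged S. cerevisiae TFs (full-length or DBD) made by in vitro transcription/translation (PURExpress), about 100-200 nM. Bound TF was detected with fluorescent anti-GST. Each ungapped 8-mer (which stands for itself and its reverse complement) is scored by the PBM enrichment score (E-score), a modified Wilcoxon-Mann-Whitney statistic from -0.5 to +0.5, computed with the Universal PBM Analysis Suite. Scale: above 0.35 generally sequence-specific binding.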

Sequence of UniProt P13574 (P13574 whole entry, the tested form may be a part): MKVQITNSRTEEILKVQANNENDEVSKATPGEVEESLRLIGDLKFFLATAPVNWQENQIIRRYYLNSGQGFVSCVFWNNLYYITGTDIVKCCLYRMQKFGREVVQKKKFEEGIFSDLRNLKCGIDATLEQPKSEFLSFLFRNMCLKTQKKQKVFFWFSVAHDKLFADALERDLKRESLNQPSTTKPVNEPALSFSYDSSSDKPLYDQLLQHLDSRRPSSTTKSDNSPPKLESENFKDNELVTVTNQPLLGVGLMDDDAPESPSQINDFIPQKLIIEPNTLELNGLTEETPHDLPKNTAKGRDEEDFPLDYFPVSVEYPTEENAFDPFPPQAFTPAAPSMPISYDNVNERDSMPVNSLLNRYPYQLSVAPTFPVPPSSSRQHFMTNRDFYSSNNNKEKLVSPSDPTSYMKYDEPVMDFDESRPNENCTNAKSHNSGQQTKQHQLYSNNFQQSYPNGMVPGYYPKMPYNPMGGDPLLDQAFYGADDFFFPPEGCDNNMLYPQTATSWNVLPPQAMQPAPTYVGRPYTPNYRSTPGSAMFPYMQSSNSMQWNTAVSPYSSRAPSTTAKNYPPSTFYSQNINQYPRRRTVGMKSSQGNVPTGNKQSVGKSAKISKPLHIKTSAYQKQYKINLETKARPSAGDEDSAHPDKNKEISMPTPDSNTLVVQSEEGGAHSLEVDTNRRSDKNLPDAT

Row | Sequence | PBM E-score
1 | AGCGCGGC | 0.0144
2 | GATCGTGC | 0.0893
3 | TAATGATA | 0.272
4 | TGTTAAAA | 0.168
5 | CCCTGAAC | 0.0241
6 | CCAATCCC | 0.104
7 | ATATCAAG | 0.139
8 | AAAAGTTC | 0.0553
9 | AAAAAGAT | 0.271
10 | ATATACAT | 0.00017
11 | TCATCAAA | 0.236
12 | ACGTTTGG | 0.127
13 | CGTTTTCA | 0.132
14 | AACGTTTG | 0.0498
15 | CCCGATAG | 0.0566
16 | GCTGGCCA | -0.00597
17 | GCCAGCTA | -0.192
18 | CTGTTTGC | -0.0149
19 | ATGAGTTA | -0.0873
20 | CTAGAATA | 0.171
21 | GCCCACCC | 0.344
22 | CAGGCGGG | 0.0689
23 | CAATTCTC | 0.00128
24 | AAACTGAA | 0.268
25 | CTGAAGGA | -0.0367

Row | Sequence | PBM E-score
26 | AATGAATT | 0.133
27 | TACCAGAA | 0.253
28 | CCGCTAAG | 0.109
29 | TCCTGAAA | 0.25
30 | AAAAATCA | 0.254
31 | TAAAAAAA | 0.313
32 | ATCTCGAC | 0.0726
33 | GCATCAGC | 0.034
34 | ATTTCTAC | 0.253
35 | ATGTTTCC | 0.178
36 | GAAACGGC | 0.229
37 | GCCCACCA | -0.0497
38 | GCCAAATA | 0.101
39 | AATGGGAT | -0.185
40 | CTAACAGA | 0.153
41 | AAAATATA | 0.241
42 | TAGAAAAA | 0.0605
43 | ACTAAACC | 0.0959
44 | ATTGTAGC | 0.0213
45 | TATTTACA | 0.101
46 | GCGTGAAC | -0.0471
47 | GAGTTTGA | 0.0997
48 | AAAATGAT | 0.317
49 | AGTTTTAA | 0.212
50 | GTGGGGTA | 0.302

Row | Sequence | PBM E-score
51 | CATAAGGC | -0.0753
52 | GAAAAATA | 0.217
53 | GACTGTAA | -0.0138
54 | AACGAAAG | 0.0635
55 | GAGTATCC | -0.127
56 | CGCGTTTC | 0.234
57 | GGTTGAAA | 0.292
58 | GCAAAGCA | -0.148
59 | ATGAAAAT | 0.166
60 | GACCAGGA | -0.183
61 | CCTTGAAA | 0.21
62 | AAATATAT | 0.273
63 | GTCTCTGA | -0.168
64 | CAAGTCGC | -0.3
65 | AAACACGA | 0.129
66 | GATAAATA | 0.215
67 | TCTCAAAA | 0.275
68 | AGAAACAT | 0.32
69 | TTAGGAAA | 0.292
70 | AGAGTCTC | -0.00303
71 | AAGAGATA | -0.0137
72 | AGCTGAAG | -0.127
73 | AAAGTGGG | 0.182
74 | AAAACGGT | 0.152
75 | AGAAACGA | 0.207

Row | Sequence | PBM E-score
76 | AAAACCTA | 0.283
77 | GTCCGGGA | 0.0647
78 | CATAAAAC | 0.28
79 | CGGGCGGA | -0.012
80 | CAAATCGA | 0.0344
81 | CGCTAGTC | -0.27
82 | CATGGGAA | -0.0149
83 | ATTGAGAG | -0.0617
84 | GCCCTCAA | -0.23
85 | AGCTAGAA | -0.0198
86 | TGTTTGAA | 0.378
87 | AGCATAAC | -0.00864
88 | ATATGAAC | 0.154
89 | CAATTTAA | 0.2
90 | AATGAATC | 0.16
91 | ATCGAAAA | 0.125
92 | GTTTGCAA | 0.186
93 | CGATGTGA | 0.046
94 | CGGCTATC | -0.174
95 | ATTTACAC | 0.18
96 | ACGGAGGC | -0.187
97 | ACGAAACT | 0.127
98 | CTTGAGTC | -0.136
99 | ATCATCTC | 0.0683
100 | CTGGTCGA | -0.196

Row | Sequence | PBM E-score
101 | AACTTTCT | 0.128
102 | AAACACGC | 0.288
103 | AAATCTGA | 0.266
104 | TGAGACAA | 0.274
105 | ACTTTTAC | 0.263
106 | GAGTAAGC | -0.0348
107 | TACCAGCA | -0.0129
108 | CTCAATCC | 0.0296
109 | ATAAATAA | 0.266
110 | CCCCTACC | 0.0111
111 | AAACAAAT | 0.28
112 | ACATCTGA | -0.24
113 | AACAAATA | 0.341
114 | CTCCCATA | -0.0685
115 | GACTGCCA | 0.107
116 | CAAAACGC | 0.229
117 | ATTTGCGG | 0.148
118 | AAGGTGAG | 0.00195
119 | CCCGCGGC | 0.224
120 | CACGTTTC | 0.285
121 | GAGCCAGA | -0.0414
122 | GTGAAAAC | 0.0815
123 | GTGAAACA | 0.48
124 | GGTCCATA | -0.111
125 | CCGTTTAA | 0.135

Row | Sequence | PBM E-score
126 | AAAAAAAA | 0.367
127 | AACATTTC | 0.0303
128 | AAATTGTA | 0.048
129 | ATTTAAAC | 0.207
130 | AAACCCAA | 0.349
131 | ACTGGGTG | -0.107
132 | GAAACAGC | 0.232
133 | TCATGACA | 0.178
134 | AAGCCCCA | -0.237
135 | AATTGAGT | 0.195
136 | AGGCCAGC | -0.157
137 | GGAAAAAC | 0.322
138 | TAGTGACA | -0.0814
139 | CTCAAACA | 0.341
140 | CCCCCCTC | -0.244
141 | CCATCCCC | 0.0914
142 | AGGGCGGG | 0.296
143 | TCTGAAGA | -0.149
144 | CCGTTACA | 0.318
145 | GGCGCTCA | -0.066
146 | ATAAAGCC | 0.00222
147 | AGATTAGA | 0.00999
148 | CTTTGTAA | 0.152
149 | ACCCGACA | 0.0405
150 | AAATAATC | 0.171

Row | Sequence | PBM E-score
151 | CGCTGGCA | 0.00792
152 | AAAAAAGG | 0.244
153 | CAGTTTTC | 0.105
154 | ACCCAGGT | -0.218
155 | CTCTCAAA | 0.0271
156 | AAAAGAAC | 0.126
157 | AAGAGCTC | -0.0902
158 | ACGAAACG | 0.31
159 | CACCTTCC | 0.0254
160 | CTGTTTTA | 0.308
161 | CAACCTAA | 0.0543
162 | CTAGTACA | 0.0611
163 | ATTTAAAG | 0.275
164 | ACCGTCTG | -0.00201
165 | AAAATACA | 0.143
166 | AATTTTGA | 0.145
167 | ATAAAAAG | 0.315
168 | ACCGTGCT | -0.08
169 | AATGTTAG | -0.00616
170 | CTAGGGCC | -0.187
171 | GTTACAAC | 0.289
172 | CAAAACGG | 0.302
173 | AGTATCAA | 0.217
